In all, about 4,500 sequences were measured (“median log2 fold change of GCK-ALFA target abundance (FLAG IP / Myc IP barcode read proportion)”: median about 0.078, lowest 2% from about -0.6 on). Shown is part of a subset that was picked to be rich in the lowest values.
B1: GBRAP_35_5547 (protein)
chain: DPETETVEMLLNTMEDIVLALPDVSPEDLETLTKHLIDLANLAIEEKPKNKELLERLIKALEEAIKIVEASDLPEEVKAELLKELEKARKEAEKLLEKVK
B2: GBRAP_35_5544 (protein)
chain: MEEEETVEMLLNTMEDIVLALPDVSPEEQLILTKHLIKLAKLAIEEKPKNKELLKRGIEALKEAIKIVKESDLPEEEKEKLLKELEEAKEKFEKLLKKVE
B3: GBRAP_35_5545 (protein)
chain: DFDEETVEMLLNTMEDIVLALPDVSPEEKLILARHLIDLAEKAIEEKPKNVELLKRGIEVLERAIEIVKASDLPEEEREELIERLEEVKEKFEKLLKENE
B4: GBRAP_128_3307 (protein)
chain: MDEELLEEARELIERLKEADEEEAAELVREIAELLEKATPEEREEIAELFEEALKELSAEKLDVVADTLRELIPKATPETANVLADLQVEALNLAEEKEE
B5: GBRAP_160_4379 (protein)
chain: SEELKELKEEVKKLKEEFKEEAKDLSTAEVRTLAIGVLSEIAALVWSNEAVSEETKDKIMKIIDDAIAKIRANADASPEEIVAIVTEAFDKIIELIEKEE
B6: GBRAP_125_3112 (protein)
chain: NMEEILEALRIILKALGFDEEEIEEAVRLAREYGIKGTMIAAALALGWEEVAELLEKLSEEEVKEALLRTAEKIKENPELTPEEVKELLKEVLKEILEKK
B7: GBRAP_11_2866 (protein)
chain: NKEKLKEIAELLEKLIEVLERLLEEGVDNEELREEALKLAKEILELVKKYSDEADVKLAEYALELLEKAEEDPANAEQYVQEALAFARVLLGNVLLRIDE
B8: GBRAP_52_6101 (protein)
chain: AAAEAEALVERLLALVRAGREAEARAEAAALAAEMDEARLRVLTEALAARARAAAPEDLDAVWRLAELLADELEAAGWPDVLVDDLLAATAAALYERELA
B9: GBRAP_128_3576 (protein)
chain: SDEEILEKAKELIKKIIESDVEEAKKYAEELAKLLKEADPETREKIVELILEALPKLSVEKLEVLADVFREQRPKADPETANLLAEIEVEALNEAVEKEE
B10: GBRAP_166_4948 (protein)
chain: SLEEVIEETREFIRELAERMKTLNDEERLDALIEIAERLEEARKAGVSEEDLLELVREALELVKEAGGSVEQFVGALDMFVDLDEEELDKVAEIAEEVKA
B11: GBRAP_137_3672 (protein)
chain: MIDAKIEIEDGLAYAELTYKGSLEEAKKAAEIAEEIAGKIPGIAISTKVDEDGTLTIDLGGTLEQIMKFLKELAKALNVTINVTIKDLDTGETTKETIKA
B12: GBRAP_160_4310 (protein)
chain: KEELEALKKEVKEIFEEAKKLIEGETKEQQKAIVKVALGEVILLAFESPAITEEAEEKIAEIADEAIATLDANPDLTTEEIKKLLEEAEKKILELIEKLK
B13: GBRAP_74_6571 (protein)
chain: MEKYTKEMKAAAAAGDVKKAIKIVEEMIEKGIKKVSAEFLNALATIAEKHLPKATPEEQERFIDAASELVDLVLESEQDEETYKALNKLITALYEAELAR
B14: GBRAP_57_6475 (protein)
chain: MERLKAVEEAAERALALIDARAPREEILAAVRELAELLSEETLRDVLLIADPEAPEDLSKEEAIARLVALAAAYLDAGDYDGLRRLVELMLGTAEMDFEE
B15: GBRAP_39_5697 (protein)
chain: EREEEAEDTFSYLEAIGAKYQVEEKISLEEARERTRELAERFIKEHPEIAEVLKELLELAEKAGDLAILALLGLLLRAEEGTPLEEIKKDAELLIEYLKS
B16: GBRAP_125_2965 (protein)
chain: SEEEALEALAIIAKALGFDEDEVEEAVELARRFGLKKTLIALFLAEGYEEVADLVEKLTEEEAREVAKKLAEEIKKNPELTPEEVVELAKKLFEEVIAKK
B17: GBRAP_80_6822 (protein)
chain: MEEELEANLKALEAVDPEIAKIVREIVEIARELGVPLETLVRLAKAILELAKVDKEKARELAEELLEELREEREEGDREGALAELVDAESEALLEVEELE
B18: GBRAP_184_5158 (protein)
chain: KVLERTIEADNLEELKKKLKEIKEEAAKTKADLIVVLNLKELTKEMLETALSTLGEIKKEGLAPSITLLIENEMNDEQIDFALKLADEAGVTLVVAIPDE
B19: GBRAP_160_4463 (protein)
chain: KEEVKEAVEELRERVEEVLEDSENMSPEQILLAVAVEVGSSLLEWEEEGKISDEQAEILAKAIDELLRLAKEEKNASPEEAKKRAREIVEKAAKEILAAA
B20: GBRAP_78_6736 (protein)
chain: EIEELIDKALEELNRAARLAQQFPLEEQTELLDLIIDASTLLEEAEEEGFDLKLLEEALKKLKEALKLAKKLKTPLAEKLAKELEEAIKLVEKAIKLVKE
B21: GBRAP_128_3567 (protein)
chain: STAAAVAQARALLEAIKAGDAATRRAAAEALVALLAAADPETREAITAEILERLPELSAEDLEVLADVFRAARPAADPATAEALAEIQVEALNEREEKEE
B22: GBRAP_35_5597 (protein)
chain: DTDQLAVDSLIDMIEATIEGIPELPVDTLVSITNLLIKDAEELRKQLKNNVEALERIAKALEKLKEALKKHHGDNPKVQETIEKVEKAIKELKEQAKKAL
B23: GBRAP_184_5329 (protein)
chain: KTLEVHIENLPIEEIKKKVEEALKEAAAQGAALSIYIDASGYSIEEIKELIEYIGELAKKYGVKDVTLGIDKAVNEEEADILIEIADKYGIRLVLPLEDE
B24: GBRAP_184_5332 (protein)
chain: KTLEVHIENLPIEEIIKKVEEAAKKAAEEGADLLISIDASGYSIEEIIELIKKIGEIAKKYGVKNVTLGIDKEVNEEEADKLIEEADKYGIRLVLPLKDE
B25: GBRAP_83_6990 (protein)
chain: KEKITVAANGDDIEEAAEIVIDLTKEEGYEVDVEIIATKEDWEKVLEMVERLAEAGIETDITVLAEGITEEEAKEKQKELEEIAKEHGVNINVKVYAIEP
B26: GBRAP_83_6970 (protein)
chain: MEKVDVVTTPDHVEEAAEAARDLAEEEGYEVTVILVGSPEEVLKSAEIVAEKLKDIKNVSIRAAVRGVRKEEAEKTKKKLEEIGKKYGLKVEFDAELIEE
B27: GBRAP_106_2555 (protein)
chain: SEEEKFEKLIKESREEAEKEIADTRAWLAARRDQLTPEEIRAIETYTKKYLVAKILHKAIEAGFITKEEAEEILKEALSKTDFTPEEAVKFTLEKIKELY
B28: GBRAP_160_4810 (protein)
chain: KEKAEKLMEEARKDLLETAEASADLPIEDRARLLEAEGYTSILDFEEELNISDETEEELDEVVDDLVARLLANPDLSREEVLALVEEAVERMKEIVEKEV
B29: GBRAP_160_4809 (protein)
chain: MEKAEKLLEEARKDLLETAEASKDLPIEDRARLLEAEGYTSILDFEEELNISDETEEKLAQVVDDLVATLLANPDLSDEEVLALVEEAAEKMKEIVKEEV

Each binder was assayed against GABARAP, O95166 (assay: median log2 fold change of GCK-ALFA target abundance (FLAG IP / Myc IP barcode read proportion) (log2 ratio); each designed protein is fused to an ALFA-tag nanobody in HEK293 cells to bring the named protein to FLAG-tagged glucokinase (GCK); Myc marks an untargeted standard; higher = target protein stabilised (more abundant)). Details: target protein: 3xFLAG-MCP-GCK-ALFA reporter; HEK293 landing pad (RPLP).
GABARAP, O95166, sequence (O95166 whole entry, the tested form may be a part): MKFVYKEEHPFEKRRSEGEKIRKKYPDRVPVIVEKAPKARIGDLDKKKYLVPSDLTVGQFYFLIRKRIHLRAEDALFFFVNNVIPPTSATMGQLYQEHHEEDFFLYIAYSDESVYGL
Experimental: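 LABEL-seq trans screen in HEK293 landing-pad cells. Each de novo designed 100-aa effector handle, binding the indicated effector (E3 ligase, DUB or autophagy protein), is fused to a constant NbALFA target handle and induced with 2 ug/mL doxycycline. A FLAG-MCP-GCK-ALFA target and a Myc-MCP standard reporter were transfected, and after 48 h circRNA barcodes were recovered by anti-FLAG and anti-Myc IP and sequenced. The value is the median across barcodes (at least 3 per design) of log2(FLAG/Myc read-proportion ratio), with the two transfection replicates pooled. Negative values mean degradation and positive values mean stabilisation of the target.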
B1 was tested, and the “median log2 fold change” value was 0.0216.
With B2 the “median log2 fold change” value was -0.612.
For B3, the “median log2 fold change” value was 0.127.
With B4 the “median log2 fold change” value was 0.0926.
In the case of B5, the “median log2 fold change” value is reported as 0.234.
For B6, the “median log2 fold change” value was -0.66.
In the case of B7, the “median log2 fold change” value is reported as -0.0773.
For B8, the “median log2 fold change” value was -0.279.
In the case of B9, the “median log2 fold change” value is reported as 0.00207.
With B10 the “median log2 fold change” value was 0.0139.
In the case of B11, the “median log2 fold change” value is reported as 0.117.
With B12 the “median log2 fold change” value was -0.615.
B13 was tested, and the “median log2 fold change” value was -0.298.
B14 was tested, and the “median log2 fold change” value was 0.257.
For B15, the “median log2 fold change” value was 0.186.
With B16 the “median log2 fold change” value was -0.872.
In the case of B17, the “median log2 fold change” value is reported as -0.574.
In the case of B18, the “median log2 fold change” value is reported as -0.0197.
For B19, the “median log2 fold change” value was -0.697.
B20 was tested, and the “median log2 fold change” value was -0.0442.
With B21 the “median log2 fold change” value was 0.197.
In the case of B22, the “median log2 fold change” value is reported as 0.00193.
With B23 the “median log2 fold change” value was -0.086.
In the case of B24, the “median log2 fold change” value is reported as -0.598.
With B25 the “median log2 fold change” value was -0.0785.
B26 was tested, and the “median log2 fold change” value was 0.197.
In the case of B27, the “median log2 fold change” value is reported as -0.507.
B28 was tested, and the “median log2 fold change” value was -0.669.
With B29 the “median log2 fold change” value was -0.35.
